Screens: PubChem, National Center for Advancing Translational Sciences (NCATS)
Many of the other results were omitted from the sample, so hits are more common in it than they were.
KDM5B inh = blocks human KDM5B histone demethylase activity; 220,000 compounds, 2.6% hits; KDM5B demethylase, FDH-coupled NADH fluorescence (FDH is formaldehyde dehydrogenase); Q9UGL1; Potency, µM (series often up to 57.7 µM), usual class: inhibitors; AID 1347165; active = well fitted inhibition curve with a large enough effect; note: 0% is about no effect; nearly all actives have a fitted effect of over 70% in size
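KDM5BΔAP (200 nM final) in 50 mM HEPES pH 7.5, 0.01% Tween-20 was preincubated 10 min at RT with compound over a concentration range. Substrate mix (H3K4me3 12.5 µM, α-KG 25 µM, Fe²⁺, ascorbate, NAD⁺, FDH) was added, and NADH fluorescence change over 30 min gave dose-response curves.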
An asterisk follows results filed as active; i = inactive. Potency is the fitted concentration of half-maximal effect.

SMILES | KDM5B inh
COc1cccc(C(=O)NCC2Cn3cccc3C(=O)N2C)c1 (centres undefined) | i
COc1ccccc1CC(=O)N1CCCc2ncc(C(=O)NCCOc3ccccc3)cc21 | i
CC1CCCC(NC(=O)/C=C/c2ccc3c(c2)CCO3)C1C (centres undefined) | i
CN(CC(=O)NC1CCCC1)Cc1cccc(C#N)c1 | i
CN(c1ccccc1)c1ccc2ncn(C3CC3)c(=O)c2n1 | i
Clc1ccc(C2Cn3nnc(-c4nc(-c5ccccc5Br)no4)c3CO2)cc1 (centres undefined) | i
CC(=O)Nc1ccc(C(=O)NC2CCN(c3cc(-c4cccs4)[nH]n3)C2)cc1 (centres undefined) | 18µM*
O=C(Nc1cccn2nc(C3CCC3)nc12)c1ccc(F)cc1Cl | i
O=c1c(Cl)c(Oc2ccc(C(F)(F)F)cc2)cnn1-c1ccc(C(F)(F)F)cn1 | i
CCc1noc(-c2ccn3c(CNC(=O)c4ccc(C)c(C)c4)nnc3c2)n1 | 3.2µM*
CC(C)c1nc2ccccc2n1CCNC(=O)CC[C@H]1NC(=O)c2ccccc2NC1=O | i
CNC(=O)N1C[C@@H](CN(C)C)[C@H](NC(=O)c2cccnc2)C1 | i
Cn1cccc1C(=O)NCc1ccc(Cl)cc1 | i
Cc1noc(-c2ccn3c(CNC(=O)CCC4CCCC4)nnc3c2)n1 | 22µM*
COc1cc(/C=C/c2nc3ccccc3c(=O)n2-c2ccc(C(=O)O)cc2)ccc1O | i
O=Cc1cc(Cl)ccc1OC(=O)/C=C/c1ccc(F)cc1 | i
O=C(c1n[nH]c2c1CCCC2)N1CCCC2(C1)Nc1cccnc1NC2=NC1CCCC1 (centres undefined) | 25µM*
Cc1ccc2c(=O)cc(C(=O)N(Cc3ccc(Cl)cc3)Cc3ccco3)oc2c1 | i
CCCCC(CC)C(=O)Nc1ccccc1Br (centres undefined) | i
O=C(Nc1ccc(Oc2ccccc2)cc1)c1ccoc1 | i
Cc1cc(NC(=O)COC(=O)c2nc(-c3ccccc3)oc2C)ccc1N1CCCC1 | i
COc1cccc(-c2nc(C(=O)N3CCC(C)CC3)nn2-c2ccccc2)c1 | i
COC(=O)CN(CC(=O)OC)NC(=O)CCC(=O)O | i
Cc1nc(SCC(=O)NCc2ccc(S(=O)(=O)N3CCOCC3)cc2)n(C2CCCC2)c1C | i
S=C(NCCc1ccc(Cl)cc1Cl)NCc1ccccc1 | i
SMILES | KDM5B inh
O=C(C1CCCC1)N1CC2(CCCN(Cc3ccc(Cl)cc3)C2)Cc2ccccc21 (centres undefined) | i
O=C(COc1ccccc1)N1C[C@@H](F)[C@@H](OCc2nc3ncccc3[nH]2)C1 | i
Cn1nc(C(F)(F)F)c(Br)c1C(=O)Nc1sc2c(c1C#N)CCC2 | i
Cc1ccccc1C(=O)N1CCC2(CC1)N=C(c1cccc(Br)c1)NO2 | i
O=C1NCCCCCCN(C(=O)CCC2CCCC2)[C@H]2CCC[C@@H]12 | i
C#CCNC(=O)c1nc(-c2cccc(C(F)(F)F)c2)c2cnccn12 | 32µM*
Cn1cc(-c2cc(=O)c3ccnc(NCc4ccc5c(c4)OCO5)c3o2)cn1 | 32µM*
COc1ccc(-c2nc3nccc(-c4ccco4)n3n2)c(OC)c1 | 22µM*
CCn1cnnc1CC1CCN(C(=O)c2ccc3ccccc3n2)C1 (centres undefined) | i
COc1ccc(NC(=O)c2cnc3c(c2)N(C(=O)Cc2cccc(C(F)(F)F)c2)CCC3)cc1OC | i
Cc1c(C)n2c3c(=O)[nH]c(=O)n(C)c3nc2n1CCNc1ccccc1Cl | i
Fc1ccccc1-c1noc(-c2nc(-c3cnccn3)no2)n1 | i
Cc1nn(CC(=O)O)c2nc(-c3cnn(C)c3C)cc(C(F)F)c12 | i
COCCCNc1nc2c([S+](=O)([O-])c3ccc(Br)cc3)nnn2c2ccccc12 | i
Cc1ccc(NC(=O)c2cc3n(n2)CC(c2ccc(Cl)cc2)OC3)cc1F (centres undefined) | 28µM*
COc1ncccc1-c1cnc2n[nH]c(-c3ccccc3)c2n1 | 35µM*
N#Cc1cccc(NC(=S)O[C@@H]2CO[C@H]3[C@@H]2OC[C@@H]3n2nnnc2SCc2ccco2)c1 | 16µM*
Cc1ccc(-c2nc(COc3ccccc3F)co2)cc1 | i
Cc1nnc(-c2cc(-c3cccnc3)ccn2)n1CCN1CCOCC1 | i
CCOc1ccc(NC(=O)c2ccc(C)cc2)c2cccnc12 | i
Cc1cccc(Cn2c(N3CCN(Cc4c(F)cccc4Cl)CC3)nc3c2c(=O)[nH]c(=O)n3C)c1 | i
COc1cc(-c2nc(-c3cccc(Br)c3)no2)cc(OC)c1OC | i
Cc1cc(C)cc(OCc2cc(=O)n3cc(C)sc3n2)c1 | i
O=C(COc1ccc(F)cc1)NCC(=O)N1CCN(c2ccccn2)CC1 | 25µM*
CCn1c(=O)c(=O)n(CC)c2cc(N3CCCCC3)c(NC(=O)c3ccc(OC)c(OC)c3)cc21 | i
SMILES | KDM5B inh
CCC(C)(C)NCc1cc(=O)oc2c(C)c(O)ccc12 | i
COc1cc(F)ccc1-c1nccc2c(=O)cc(-c3cccnc3)oc12 | i
COCCn1ccc2c(C3=CCOCC3)nc(-c3ccc4c(c3)CNC4=O)cc21 | 11µM*
N#Cc1ccc(/C=C/C(=O)c2ccc3c(c2)CCO3)cc1 | i
CCCN1CCC[C@H]1c1nc(-c2ccc(NCCOC)nc2)no1 | i
COc1cccc(F)c1-c1ncc2c(n1)OCCN(c1cccc(C(F)(F)F)c1)C2=O | i
Cc1ccc2nc(-c3ccc(Cl)c(NC(=O)c4cc([N+](=O)[O-])ccc4N4CCOCC4)c3)oc2c1 | i
CCOC(=O)N1CCC(N[C@@H]2CC[C@@H]2NC(=O)c2nc(C)oc2C)CC1 | i
O=C(Nc1ccncn1)[C@@H]1C[C@@H](c2ccc(F)cc2)N(CCOc2ccccc2)C1 | 35µM*
COc1ccccc1CNC(=O)CS(=O)(=O)c1ccccc1 | i
CCc1ccccc1NC(=O)C(=O)NCCc1csc(-c2ccc(C(F)(F)F)cc2)n1 | i
COCc1cn(C[C@H]2C[C@@H](NCc3cccnc3)[C@H](O)[C@@H]2O)nn1 | 35µM*
Cc1cccc(C(=O)NCc2nnc3cc(-c4nc(C(C)C)no4)ccn23)c1 | 28µM*
O=S(=O)(c1ccc(-c2nc3ccccc3s2)cc1)N1CCCCCC1 | i
CC(=O)N[C@H]1C[C@@H](c2nc(-c3ccc4c(c3)OCO4)no2)N(C)C1 | i
O=C(NCc1ccco1)c1nn(Cc2ccccc2)c(=O)c2ccccc12 | i
COc1ccc(C(=O)N2CCc3ccc(C(=O)NCc4ccccc4)cc32)cc1 | i
CC(C)CNC(=O)c1ccc2c(c1)C1(CCCN(CC3CC3)C1)CN2C (centres undefined) | 35µM*
CCOC(=O)C1(Cc2cccc(OC)c2)CCCNC1 (centres undefined) | i
COCCNC(=O)CCCN1C(=O)COc2ccc(C(=O)COc3ccc(C)cc3C)cc21 | i
Cc1cc(C)cc(C2(CNC(=O)C3NCCc4[nH]cnc43)CCCC2)c1 (centres undefined) | i
N#Cc1cccc(-c2cn3c(n2)N(C(=O)Cc2cccs2)CCC3)c1 | 25µM*
CCc1nc2c(c(-c3ccc(Cl)cc3)n1)CCN(Cc1cccn1C)CC2 | i
